# Laboratory results: PubChem BioAssay (Tox21)
# Values joined by “and” are separate entries in the source; they are usually repeats but may differ in a detail not shown here. Equal values may be shown once. Inconclusive results are not listed. A call without a number means that no potency is given here. Some compounds were tested as several samples or in several runs, with calls that do not always agree. Active and inactive are the calls of the source. Unless noted, calls follow the shape of the dose curve; as a rule, active = well fitted curve in the direction sought with a large enough effect in the repeat runs; inconclusive = weak or mixed curves; inactive = no such curve, though single readings can be large; an effect the other way counts as inactive or inconclusive.
# How the values were obtained:
# [1] = qHTS assay to identify small molecule antagonists of the estrogen related receptor (ERR) signaling pathway from Tox21 library - cell viability counter screen (AID 1224834); also: nearly all actives have a fitted effect of over 30% in size; also: potency is read from the fitted curve at half-maximal effect
# In short: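 ERR reporter cells were plated 6 h before compound addition, then exposed to test compounds in DMSO for 17.5 h at 37 C. Viability was read as CellTiter-Fluor fluorescence after a 30-minute incubation at 37 C.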
# [2] = qHTS assay to identify small molecule agonists of the constitutive androstane receptor (CAR) signaling pathway - cell viability counter screen (AID 1224836); also: nearly all actives have a fitted effect of over 45% in size; also: potency is read from the fitted curve at half-maximal effect; as to viability change, negative = cytotoxic: series mostly up to about 92 µM
# In short: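 Double-stable HepG2 hepatoma cells (hCAR plus CYP2B6-2.2kb) are treated for 23 h at 37 C with test compounds in 15-point concentration series. PK11195 at 0.75 uM final is co-added. Cell viability is quantified by CellTiter-Fluor.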
# [3] = qHTS assay to identify small molecule antagonists of the constitutive androstane receptor (CAR) signaling pathway - cell viability counter screen (AID 1224837); also: nearly all actives have a fitted effect of over 45% in size; also: potency is read from the fitted curve at half-maximal effect; as to activity change, negative = cytotoxicity: series mostly up to about 92 µM
# In short: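 HepG2 cells stably expressing hCAR and a CYP2B6-2.2kb reporter were plated and pre-incubated 4 hr at 37 C/5% CO2, then given compounds at 15 concentrations plus 50 nM CITCO (final). After 23 hr, viability was read by CellTiter-Fluor fluorescence.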
# [4] = target: Nuclear receptor subfamily 1 group I member 3 (Homo sapiens) (UniProt Q14994); test: qHTS assay to identify small molecule antagonists of the constitutive androstane receptor (CAR) signaling pathway (AID 1224838); also: nearly all actives have a fitted effect of over 40% in size
# In short: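 HepG2 cells stably co-transfected with hCAR and a CYP2B6-2.2kb luciferase reporter were seeded 4 h before compound addition at 15 concentrations. Cells were stimulated with 50 nM CITCO (final) for 24 h at 37 C; luciferase luminescence was then read.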
# [5] = qHTS assay to identify small molecule antagonists of the estrogen related receptor signaling pathway with the pleiotropic PPARgamma coactivator (PGC) from Tox21 10K library - cell viability counter screen (AID 1224840; active = well fitted cell-killing curve with a large enough effect in the repeat runs, not every such curve was filed as active; also: nearly all actives have a fitted effect of over 40% in size; also: potency is read from the fitted curve at half-maximal effect)
# In short: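 PGC/ERR cells were seeded at 2,000 cells/well and left 6 hours at 37 C/5% CO2 before pin-tool addition of compounds in DMSO. After 17.5 hours at 37 C, CellTiter-Fluor was added and fluorescence read 30 minutes later.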
# [6] = target: Luciferin 4-monooxygenase (Photinus pyralis) (UniProt P08659); test: qHTS assay to identify small molecule inhibitors of firefly luciferase (AID 1224835); also: nearly all actives have a fitted effect of over 25% in size; also: potency is read from the fitted curve at half-maximal effect
# In short: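 Biochemical qHTS: compounds run as interplate titrations against purified firefly enzyme, with D-luciferin and ATP each at its KM concentration. Light output recorded by CCD imaging.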
# [7] = qHTS assay to identify small molecule antagonists of the estrogen related receptor signaling pathway with the pleiotropic PPARgamma coactivator (PGC) from Tox21 10K library (AID 1224841; call rule not given here; also: actives are mostly falling curves and most rising ones were filed inactive; nearly all actives have a fitted effect of over 50% in size; also: potency is read from the fitted curve at half-maximal effect; as to activity, negative = inhibition: series mostly up to about 92 µM)
# In short: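 PGC/ERR reporter cells were seeded at 2,000 cells/well and held 6 hours at 37 C/5% CO2 before pin-tool addition of compounds in DMSO. After 18 hours at 37 C, One-Glo was added and luminescence read after 30 minutes at room temperature.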
# [8] = target: Nuclear receptor subfamily 1 group I member 3 (Homo sapiens) (UniProt Q14994); test: qHTS assay to identify small molecule agonists of the constitutive androstane receptor (CAR) signaling pathway (AID 1224839); also: nearly all actives have a fitted effect of over 15% in size; also: potency is read from the fitted curve at half-maximal effect
# In short: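 Readout: firefly luciferase luminescence via ONE-Glo. System: HepG2 double-stable for hCAR and CYP2B6-2.2kb. Conditions: 15-point compound titration, PK11195 at 0.75 uM final, 24 h incubation.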
# [9] = qHTS assay to identify small molecule agonists of the estrogen related receptor signaling pathway with the pleiotropic PPARgamma coactivator (PGC) from Tox21 10K library (AID 1224842); also: nearly all actives have a fitted effect of over 15% in size
# In short: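 PGC/ERR reporter cell line, 2,000 cells per well, incubated 6 h at 37 C before 23 nL compound in DMSO was added. After 18 h at 37 C, One-Glo luminescence read following 30 min at room temperature.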
# [10] = target: Thyrotropin receptor (Homo sapiens) (UniProt P16473); test: qHTS assay to identify small molecule agonists of the thyroid stimulating hormone receptor (TSHR) signaling pathway (AID 1224843; calls by dose curve; also: nearly all actives have a fitted effect of over 45% in size; also: potency is read from the fitted curve at half-maximal effect)
# In short: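 Steps: seed 800 TSHR-HEK293 cells per well; add test compound and hold 30 min at ambient temperature; dispense cAMP-d2 then anti-cAMP cryptate; incubate 1 h at ambient; measure fluorescence intensity.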
# Sequence of Thyrotropin receptor (Homo sapiens) (P16473 whole entry, looked up): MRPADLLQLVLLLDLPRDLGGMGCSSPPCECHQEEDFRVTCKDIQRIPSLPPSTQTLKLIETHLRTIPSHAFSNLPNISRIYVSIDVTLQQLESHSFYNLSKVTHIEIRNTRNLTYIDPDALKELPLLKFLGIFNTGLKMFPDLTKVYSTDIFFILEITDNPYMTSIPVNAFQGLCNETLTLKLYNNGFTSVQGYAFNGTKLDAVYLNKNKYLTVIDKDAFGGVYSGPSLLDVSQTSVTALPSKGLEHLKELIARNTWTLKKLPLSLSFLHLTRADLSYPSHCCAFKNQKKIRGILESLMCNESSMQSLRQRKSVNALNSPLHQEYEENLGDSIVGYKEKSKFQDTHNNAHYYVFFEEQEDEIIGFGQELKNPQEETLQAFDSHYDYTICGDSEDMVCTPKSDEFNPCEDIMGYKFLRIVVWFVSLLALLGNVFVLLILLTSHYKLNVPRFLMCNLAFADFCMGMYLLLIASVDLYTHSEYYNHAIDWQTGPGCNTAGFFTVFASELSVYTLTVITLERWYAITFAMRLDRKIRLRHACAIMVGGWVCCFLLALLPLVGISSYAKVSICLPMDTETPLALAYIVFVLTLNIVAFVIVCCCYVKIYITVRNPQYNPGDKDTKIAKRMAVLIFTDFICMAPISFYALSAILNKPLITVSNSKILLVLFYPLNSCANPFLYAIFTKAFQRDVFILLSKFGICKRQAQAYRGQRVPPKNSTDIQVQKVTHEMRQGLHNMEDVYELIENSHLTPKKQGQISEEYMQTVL
# Sequence of Luciferin 4-monooxygenase (Photinus pyralis) (P08659 whole entry, looked up): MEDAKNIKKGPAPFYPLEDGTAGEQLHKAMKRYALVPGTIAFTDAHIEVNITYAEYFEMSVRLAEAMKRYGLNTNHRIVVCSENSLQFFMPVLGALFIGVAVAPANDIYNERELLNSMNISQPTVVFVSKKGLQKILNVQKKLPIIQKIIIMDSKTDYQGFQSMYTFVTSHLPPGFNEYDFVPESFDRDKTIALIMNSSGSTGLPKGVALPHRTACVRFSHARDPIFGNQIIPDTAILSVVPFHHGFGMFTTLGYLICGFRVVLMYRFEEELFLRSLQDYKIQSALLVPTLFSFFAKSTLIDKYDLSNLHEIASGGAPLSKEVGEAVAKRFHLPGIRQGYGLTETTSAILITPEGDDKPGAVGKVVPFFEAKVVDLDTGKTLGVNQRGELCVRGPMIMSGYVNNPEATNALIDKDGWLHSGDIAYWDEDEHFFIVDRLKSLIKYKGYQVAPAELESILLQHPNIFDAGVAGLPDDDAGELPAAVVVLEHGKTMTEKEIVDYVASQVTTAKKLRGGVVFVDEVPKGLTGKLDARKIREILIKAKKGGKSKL
# Sequence of Nuclear receptor subfamily 1 group I member 3 (Homo sapiens) (Q14994 whole entry, looked up): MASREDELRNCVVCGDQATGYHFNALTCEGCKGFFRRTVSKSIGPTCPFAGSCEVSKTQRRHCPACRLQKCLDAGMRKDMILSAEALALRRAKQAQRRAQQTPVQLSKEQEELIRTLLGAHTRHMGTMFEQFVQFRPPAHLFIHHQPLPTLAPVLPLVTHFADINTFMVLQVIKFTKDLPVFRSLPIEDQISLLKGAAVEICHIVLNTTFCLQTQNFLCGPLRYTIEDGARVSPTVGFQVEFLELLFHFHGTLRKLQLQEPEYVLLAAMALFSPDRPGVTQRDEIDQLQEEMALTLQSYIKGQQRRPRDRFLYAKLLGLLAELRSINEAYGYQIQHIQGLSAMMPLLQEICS
smiles,measurement,setting,value
S=C=Nc1ccccc1,Potency,[1],inactive
same,Potency,[2],inactive
same,Potency,[3],inactive
same,Potency,[4],inactive
same,Potency,[5],inactive
O.O.O.O.O.O.O.O=S(=O)([O-])[O-].[Co+2],Potency,[1],inactive
same,Potency,[2],inactive
same,Potency,[3],inactive
same,Potency,[5],inactive
CC(=O)[O-].CC(=O)[O-].[Co+2],Potency,[1],inactive
same,Potency,[2],inactive
same,Potency,[5],inactive
O=C(O)[C@H](O)[C@@H](O)C(=O)O,Potency,[1],inactive
same,Potency,[6],inactive
same,Potency,[5],inactive
CCC[CH2][Sn]([CH2]CCC)([CH2]CCC)[O][Sn]([CH2]CCC)([CH2]CCC)[CH2]CCC,Potency,[1],1.06 µM (active)
same,Potency,[2],0.752 µM (active)
same,Potency,[5],533 nM (active)
same,"activity, negative = inhibition",[7],332% [at 8.39 µM] (inactive)
Brc1cccc(-c2ccccc2)c1,Potency,[1],inactive
same,Potency,[2],inactive
same,Potency,[3],inactive
same,Potency,[4],inactive
same,Potency,[8],inactive
same,Potency,[5],inactive
same,Potency,[7],inactive
same,Potency,[9],inactive
CC(=O)O.CC(=O)O.CC(=O)O.CC(=O)O.CC(=O)O.CC(=O)O.CC(=O)O.O.O.[Cr].[Cr].[Cr],Potency,[1],inactive
same,Potency,[2],inactive
same,Potency,[3],inactive
same,Potency,[5],inactive
COP(=S)(OC)Oc1nc(Cl)c(Cl)cc1Cl,Potency,[1],inactive
same,Potency,[2],inactive
same,Potency,[3],inactive
same,Potency,[5],inactive
same,Potency,[7],inactive
same,Potency,[9],inactive
same,Potency,[10],inactive
O=NN(CCO)CCO,Potency,[1],inactive
same,Potency,[2],inactive
same,Potency,[3],inactive
same,Potency,[5],inactive
same,Potency,[7],inactive
same,Potency,[9],inactive
same,Potency,[10],inactive
O=C1C(Cl)=C(Cl)C(=O)C(Cl)=C1Cl,Potency,[1],34.2 µM (active) and 30.6 µM (active)
same,Potency,[6],31.6 µM (active) and 15.9 µM (active)
same,Potency,[3],inactive
same,Potency,[4],inactive
same,Potency,[8],inactive
same,Potency,[5],54.3 µM (active) and inactive
same,Potency,[7],60.9 µM (active) and inactive
same,Potency,[9],inactive
same,Potency,[10],27.2 µM (active)
CC(C)=CCN1CC[C@@]2(C)c3cc(O)ccc3C[C@@H]1[C@@H]2C,Potency,[1],inactive
same,Potency,[2],inactive
same,Potency,[3],inactive
same,Potency,[5],inactive
same,Potency,[10],inactive
[Cl-].[Cl-].[Cl-].[Yb+3],Potency,[1],inactive
same,Potency,[2],inactive
same,Potency,[3],inactive
same,Potency,[5],inactive
O=S(=O)(NS(=O)(=O)C(F)(F)F)C(F)(F)F,Potency,[1],43.1 µM (active)
same,Potency,[2],24.3 µM (active)
same,Potency,[3],30.5 µM (active)
same,Potency,[5],inactive
CCC(C)c1cccc(C(C)CC)c1O (stereo unspecified),Potency,[6],inactive
same,Potency,[2],inactive
same,Potency,[3],inactive
Oc1ccc([C@H]2CNCc3c2ccc(O)c3O)cc1O,Potency,[1],inactive
same,Potency,[2],inactive
same,Potency,[3],inactive
same,Potency,[8],inactive
same,Potency,[5],inactive
same,Potency,[7],inactive
same,Potency,[9],inactive
CN1CCc2cc(Cl)c(O)cc2[C@H]2c3ccccc3CC[C@@H]21,Potency,[1],inactive
same,Potency,[6],inactive
same,Potency,[4],inactive
same,Potency,[8],inactive
same,Potency,[5],inactive
same,Potency,[7],inactive
same,Potency,[9],inactive
same,Potency,[10],inactive
c1cc[n+]2c(c1)-c1cccc[n+]1CC2,Potency,[1],inactive
same,Potency,[6],inactive
same,Potency,[4],inactive
same,Potency,[5],inactive
same,Potency,[10],inactive
C#CC1(O)CCCCC1,Potency,[1],inactive
same,Potency,[6],inactive
same,Potency,[2],inactive
same,Potency,[5],inactive
same,Potency,[7],inactive
same,Potency,[9],inactive
same,Potency,[10],inactive
CC(=O)[O-].CC(=O)[O-].CC(=O)[O-].[Cr+3],Potency,[1],inactive
same,Potency,[2],inactive
same,Potency,[3],inactive
same,Potency,[5],inactive
CCCCCCCCCCCCCCn1cc[n+](C)c1,Potency,[1],27.4 µM (active) and 30.3 µM (active)
same,Potency,[6],inactive
same,Potency,[5],27.4 µM (active) and 30.3 µM (active)
same,Potency,[7],24.4 µM (active) and 24.1 µM (active) and inactive
same,Potency,[9],inactive
CO/N=C(\C(=O)OC)c1ccccc1CO/N=C(\C)c1cccc(C(F)(F)F)c1,Potency,[1],inactive
same,Potency,[6],inactive
same,Potency,[3],inactive
same,Potency,[4],inactive
same,Potency,[8],8.63 µM (active)
same,Potency,[5],inactive
CC(=O)[O-].CC(=O)[O-].O.O.[Zn+2],Potency,[1],inactive
same,Potency,[2],inactive
same,Potency,[3],inactive
same,Potency,[5],inactive
CC(=O)[O-].CC(=O)[O-].CC(=O)[O-].[Sb+3],"viability change, negative = cytotoxic",[1],0.176% [at 3.27 µM] (inactive)
same,"viability change, negative = cytotoxic",[2],-15.6% [at 3.27 µM] (inactive)
same,"activity change, negative = cytotoxicity",[3],-10.2% [at 3.26 µM] (inactive)
same,"viability change, negative = cytotoxic",[5],3.7% [at 3.27 µM] (inactive)
[Cl-].[Cl-].[Sn+2],Potency,[1],inactive
same,Potency,[2],inactive
same,Potency,[5],inactive
CSC1=N[C@@](C)(c2ccccc2)C(=O)N1Nc1ccccc1,Potency,[1],inactive
same,Potency,[6],inactive
same,Potency,[3],inactive
same,Potency,[4],inactive
same,Potency,[8],19.3 µM (active)
same,Potency,[5],inactive
CCN(CC)Cc1nccn1-c1ccc([N+](=O)[O-])cc1C(=O)c1ccccc1Cl,Potency,[1],inactive
same,Potency,[6],inactive
same,Potency,[3],26.6 µM (active)
same,Potency,[5],inactive
same,Potency,[7],inactive
same,Potency,[9],inactive
CN,Potency,[1],inactive
same,Potency,[2],inactive
same,Potency,[3],inactive
same,Potency,[4],inactive
same,Potency,[8],inactive
same,Potency,[5],inactive
same,Potency,[10],inactive
CCCCn1cc[n+](C)c1 (tested in a mixture with another compound),Potency,[1],inactive
same,Potency,[2],inactive
same,Potency,[3],inactive
same,Potency,[5],inactive
CCCCn1cc[n+](C)c1.[Cl][Fe-]([Cl])([Cl])[Cl],Potency,[1],inactive
same,Potency,[2],inactive
same,Potency,[5],inactive
CC(Cc1ccccc1)N(C)Cc1ccco1 (stereo unspecified),Potency,[1],inactive
same,Potency,[6],inactive
same,Potency,[2],inactive
same,Potency,[5],inactive
same,Potency,[10],inactive
CCOP(=O)(OCC)Oc1cc(C)nc(C(C)C)n1,Potency,[1],inactive
same,Potency,[6],inactive
same,Potency,[2],inactive
same,Potency,[5],inactive
same,Potency,[7],inactive
same,Potency,[9],inactive
same,Potency,[10],inactive
